Experimental data published in the supplement of paper PMC10127200.
Structures can show the parent of a compound that is named as a salt.

Assays:
Experiment in all cases: Euclidean distance of Cell Painting phenotypic profile (signed KS, 77 features) to DMSO centroid (dimensionless distance); 5 or 10 uM (library dependent); higher = stronger phenotypic change vs DMSO (phenoactivity)
Conditions in all cases: 48 h
786-O = test system: 786-O
Procedure, shortened: (§1)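 Phenoactivity is defined as the Euclidean distance from a compound profile to the median vehicle profile. Each profile comprised 77 Harmony features, scored as signed Kolmogorov-Smirnov statistics versus same-plate vehicle wells, then plate-position corrected, correlation-weighted and replicate-averaged at the top dose. Five cancer lines and one healthy fibroblast line were exposed to library compounds for 48 h at 10 or 5 uM (0.1% DMSO final).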

A549 = test system: A549
Procedure, shortened: as §1

DU145 = test system: DU145
Procedure, shortened: as §1

FB = test system: FB
Procedure, shortened: as §1

HEPG2 = test system: HEPG2
Procedure, shortened: as §1

OVCAR4 = test system: OVCAR4
Procedure, shortened: as §1

SMILES | Euclidean distance (786-O) | Euclidean distance (A549) | Euclidean distance (DU145) | Euclidean distance (FB) | Euclidean distance (HEPG2) | Euclidean distance (OVCAR4)
O=C(NOCC1CC1)c1ccc(F)c(F)c1Nc1ccc(I)cc1Cl | 2.48 | 3.7 | 2.78 | 2.12 | 2.22 | 2.06
CCCCc1oc2ccc(NS(C)(=O)=O)cc2c1C(=O)c1ccc(OCCCN(CCCC)CCCC)cc1 [Dronedarone] | 4.33 | 4.18 | 3.45 | 3.39 | 4.6 | 3.76
O=C(NNc1ccccc1)c1ccncc1 | 2.02 | 1.17 | 0.814 | 1.28 | 1.46 | 1.39
O=C(NCCO[N+](=O)[O-])c1cccnc1 [Nicorandil] | 1.26 | 0.857 | 1.26 | 1.09 | 0.784 | 1.38
COc1ccc(-c2ccc3c(N4CCOCC4)nc(N4C[C@@H](C)O[C@@H](C)C4)nc3n2)cc1CO | 1.93 | 2.15 | 1.96 | 3.61 | 2 | 2.43
O=C(Nc1ccc(S(=O)(=O)Nc2ccccc2Cl)c(Cl)c1)c1ccccn1 | 0.876 | 0.81 | 0.6 | 0.594 | 0.744 | 0.782
CC(C)(CO)[C@@H](O)C(=O)NCCC(=O)NCCSSCCNC(=O)CCNC(=O)[C@H](O)C(C)(C)CO [D-Pantethine] | 1.1 | 1.2 | 0.679 | 1 | 0.969 | 1.35
COc1cc2ncnc(Nc3ccc(O)c(Br)c3)c2cc1OC | 1.36 | 1.35 | 1.92 | 1.7 | 1.64 | 0.933
Nc1c(Br)cc(Br)cc1CN[C@H]1CC[C@H](O)CC1 [Ambroxol] | 1.17 | 0.59 | 0.867 | 0.611 | 0.645 | 0.78
CNCCCC12CCC(c3ccccc31)c1ccccc12 [Maprotiline HCl] | 0.958 | 1.1 | 1.11 | 2.09 | 1.53 | 0.98
O=C1[C@H](Cc2ccc(O)cc2)N2C(=O)CCN(C(=O)NCc3ccccc3)[C@H]2CN1Cc1cccc2ccccc12 | 2.87 | 2.53 | 1.39 | 3.88 | 1.43 | 2.09
C[C@@H]1O[C@@H](O[C@H]2[C@H](Oc3cc(O)c4c(c3)O[C@H](c3ccc(O)cc3)CC4=O)O[C@H](CO)[C@@H](O)[C@@H]2O)[C@H](O)[C@H](O)[C@H]1O [Naringin] | 1.25 | 1.01 | 0.644 | 1.2 | 0.575 | 1.74
Nc1nc(N)c2nc(-c3cccc(O)c3)c(-c3cccc(O)c3)nc2n1 | 1.06 | 1.73 | 1 | 1.45 | 2.84 | 1.02
CN1CCN(CCCN2c3ccccc3Sc3ccc(Cl)cc32)CC1 [Prochlorperazine dimaleate salt] | 1.84 | 2.24 | 1.63 | 2.19 | 2.85 | 1.67
O=c1ccn([C@@H]2O[C@H](COP(=O)(O)OP(=O)(O)OP(=O)(O)O)[C@@H](O)[C@H]2O)c(=O)[nH]1 [UTP. Trisodium Salt] | 1.15 | 0.718 | 0.761 | 0.666 | 1.23 | 0.979
O=C1NCCc2[nH]c(-c3ccncc3)cc21 | 3.08 | 0.97 | 1.24 | 3.06 | 2.81 | 3.15
CCN(CC)C(=O)Nc1ccc(OCC(O)CNC(C)(C)C)c(C(C)=O)c1 (centres undefined) [Celiprolol hydrochloride] | 0.816 | 0.829 | 1.41 | 1.17 | 0.422 | 1.24
COc1cccc(N2CCN(C3=Nc4c(F)cccc4C(CC(=O)O)N3c3cc(C(F)(F)F)ccc3OC)CC2)c1 (centres undefined) [Letermovir(AIC246)] | 1.22 | 1.44 | 0.984 | 0.978 | 0.523 | 1.01
COc1cc2c(N3CCN(C(=O)Nc4ccc(OC(C)C)cc4)CC3)ncnc2cc1OCCCN1CCCCC1 [Tandutinib (MLN518)] | 0.691 | 1.73 | 1.35 | 2.68 | 1.52 | 1.12
CN1CCC(CNc2ccc3ncc(-c4cccc(OC(F)(F)F)c4)n3n2)CC1 [SGI-1776 free base] | 2.39 | 3.26 | 1.73 | 3.26 | 4 | 1.54
[O-][n+]1cccc(-c2nc3c(Cl)cccc3cc2[C@@H](Nc2ncnc3cccnc23)C(F)(F)F)c1 [Seletalisib (UCB-5857)] | 1.2 | 0.825 | 1.4 | 1.69 | 1.73 | 2.03
Cn1c(=O)c2[nH]cnc2n(C)c1=O [Aminophylline] | 1.11 | 1.06 | 0.75 | 0.798 | 0.585 | 0.841
COc1ccccc1OCC(O)COC(N)=O (centres undefined) [Methocarbamol] | 1.4 | 0.507 | 1.06 | 0.751 | 1.83 | 0.907
NC(=NCCCCCCN=C(N)N=C(N)Nc1ccc(Cl)cc1)N=C(N)Nc1ccc(Cl)cc1 [Chlorhexidine?2HCl] | 2.98 | 3.13 | 2.18 | 1.67 | 2.59 | 2.56
CCN(CC)CCOc1ccc2c(c1)C(=O)c1cc(OCCN(CC)CC)ccc1-2 [Tilorone dihydrochloride] | 2.8 | 3.87 | 2.37 | 5.04 | 4.45 | 3.1
CCCc1ncc(C[n+]2ccccc2C)c(N)n1 [Amprolium HCl] | 1.47 | 0.883 | 1.08 | 1.27 | 0.679 | 1.39
CS(=O)(=O)c1ccc(C2=C(c3ccccc3)C(=O)OC2)cc1 [Rofecoxib] | 1.05 | 0.859 | 0.686 | 0.821 | 0.51 | 1.24
C#C[C@]1(O)CC[C@H]2[C@@H]3CCC4=CC(=O)CC[C@@H]4[C@H]3CC[C@@]21CC [Levonorgestrel] | 1.01 | 0.81 | 0.624 | 0.673 | 0.994 | 0.816
NCc1ccc(S(N)(=O)=O)cc1 [Mafenide hydrochloride] | 1.35 | 0.84 | 0.784 | 0.654 | 0.629 | 1.46
